Screens as filed in PubChem.
Many of the other results were omitted from the sample, so hits are more common in it than they were.
NPR1 activator: GC-A (human) enzyme activation; P16066; HEK293 GC-A cells, cGMP TR-FRET, EC30 ANP; 0% at EC30 ANP, 100% saturating ANP; activation, % at 10 µM; 370,000 tested, 0.14% active; AID 1671463; in the data active = activation above about 40%
HDAC3 inhib: inhibitors of human histone deacetylase 3; O15379; recombinant HDAC3, fluorogenic peptide/trypsin coupled, fluorescence; inhibition, % at 8.3 µM; 320,000 tested, 0.15% active; AID 2718; in the data active = inhibition above about 26%, passing the limit was not always enough
ALR inh: blocks human ALR sulfhydryl oxidase activity; P55789; purified ALR, DTT oxidation, H2O2 HRP-luminol luminescence; inhibition, % (no concentration beside the values); 290,000 tested, 3.8% active;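 active = mean replicate inhibition above about 79%, with every replicate also reaching it, limit read from the data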
NPR2 activator: GC-B (human) receptor activation; HEK293-GC-B cells, CNP EC30, cGMP TR-FRET; 0% at EC30 CNP, 100% saturating CNP; activation, % at 10 µM; 370,000 tested, 0.11% active;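 active = activation at 10 µM reaching about 35% in either raw or pattern-adjusted values, limit read from the data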
Of the large screens only hits and unclear results are named; the others gave an inactive call; ! = not confirmed by another sample.

N#CC(C(=O)Nc1ccccc1)=C1Nc2ccccc2N1	ALR inh 86
Cc1ccccc1C(=O)Nc1ccc(C(=O)N/N=C/c2ccc(O)cc2)cc1	ALR inh 94.9
Cc1noc2ncnc(N3CCCC3)c12	none
COc1ccc(CNC(=O)c2cccc3c2C(=O)N(Cc2cccnc2)C3)cc1	none (no result: ALR inh)
Cc1ccc(C(=O)Nc2ccccc2N2CCCC2)cc1	ALR inh 99
O=[N+]([O-])c1cccc(/C=N/n2c(C3CCCCC3)n[nH]c2=S)c1	none
NC(=S)c1cc2ccc(O)cc2oc1=O	none (no result: HDAC3 inhib, ALR inh)
Cc1ccccc1CSCC(=O)Nc1ccccc1-c1ccccc1	none
COc1ccc(CNC(=O)CCSCc2ccccc2Cl)c(OC)c1	none
COc1ccccc1NC(=O)c1sc(NC(=O)c2ccco2)c(C#N)c1C	none
Cc1cc(Nc2nc3ccccc3nc2Cl)n(-c2ccccc2)n1	ALR inh 96
CC(Sc1ccc2c(c1)OCCO2)C(=O)Nc1ncc(Cl)cc1Cl (centres undefined)	ALR inh 99.2
Cc1c(NC(=O)CSCc2ccc(Cl)cc2Cl)cccc1C(=O)O	ALR inh 98
CCOc1ccc(N2C(=O)CNC2=S)cc1	ALR inh 90.9
Cc1[nH]c(=S)sc1Cc1ccc(Cl)c(Cl)c1	HDAC3 inhib inconclusive, ALR inh 96
CCOc1ccc(-n2c(SCC(=O)c3ccc4ccccc4c3)nnc2-c2ccco2)cc1	none (no result: HDAC3 inhib, ALR inh)
Cc1cc(C(=O)Nc2ccc(S(=O)(=O)N3CCOCC3)cc2)ccc1[N+](=O)[O-]	none
Cc1ccc(-n2sc3ccccc3c2=O)cc1	HDAC3 inhib 52
COc1ccc(-c2cc(C(F)(F)F)nc(S(=O)(=O)CCCC(=O)Nc3cc(C)on3)n2)cc1OC	none (no result: HDAC3 inhib, ALR inh)
O=C(O)C1CCCCC1C(=O)Nc1ccc(S(=O)(=O)N2CCCC2)cc1 (centres undefined)	none
COc1cccc(NC(=O)CSc2nn3c(=O)c(C)nnc3s2)c1	ALR inh 98.9
COc1ccc(-c2nc(CSCC(=O)N3CCN(C(=O)c4ccco4)CC3)c(C)o2)cc1OC	ALR inh 98.9
CCCn1c(CCNC(=O)c2cccs2)nc2ccccc21	none
Cc1occc1C(=O)N1CCCC(Nc2ccc(F)cc2)C1 (centres undefined)	ALR inh 98
O=C(CN1CCN(c2ncccn2)CC1)N1CCCc2c1c(=O)oc1ccc(O)cc21	none
Cc1cc2c(cc3c(=O)n(CC(=O)NCCCN4CC(C)CC(C)C4)ncn32)s1 (centres undefined)	none
COc1cc(C(=O)Oc2cc(N)n(S(=O)(=O)c3ccc(F)cc3)n2)cc(OC)c1OC	none
Cc1cc(NC(=O)CSc2nccn2-c2ccc(F)cc2)no1	none
CCOc1cc(/C=N/Nc2ncc(C)c(=O)[nH]2)ccc1O	ALR inh 99.7
CCC(c1nnnn1CCOC)N(Cc1ccc(C)cc1)Cc1cc2cc(OC)ccc2[nH]c1=O (centres undefined)	none
CSc1cccc(NC(=O)Nc2ccccc2C(N)=O)c1	ALR inh 91.5 (no result: HDAC3 inhib)
Cc1csc(NC(=O)CSc2nnc(-c3cc(C)on3)o2)n1	ALR inh 94
O=C(N/N=C/c1ccc(O)cc1)c1ccc(NC(=O)c2ccccc2Br)cc1	ALR inh 79.4
Cc1ccc(-c2nc(CS(=O)CC(=O)NCCN(CC(C)C)CC(C)C)c(C)o2)cc1 (centres undefined)	ALR inh 99.2
CCCn1cc(C(CC(=O)O)C(=O)O)c2ccccc21 (centres undefined)	none
COc1ccc(-n2c(SCC(=O)Nc3ccc(Br)cc3)nc(O)cc2=O)cc1	ALR inh 99
CC(C)(Cc1ccc(O)cc1)NC(=O)CC(=O)N/N=C/c1ccc(Cl)cc1	none
CS(=O)(=O)N1N=C(c2cccs2)CC1c1ccccc1 (centres undefined)	none
CN1CCC(N(C)CC(C)(C)NS(=O)(=O)c2ccccc2)CC1	none
Cc1ccc(CS(=O)Cc2ccc(C(=O)N3CCN(c4ccccc4)CC3)o2)cc1 (centres undefined)	ALR inh 94
Cc1cc(O)ccc1NS(=O)(=O)c1ccc2c3c(cccc13)C(=O)N2	ALR inh 99
CCOC(=O)CN(Cc1ccccc1)C(=O)OC(C)(C)C	none (no result: NPR1 activator, NPR2 activator)
CCOC(=O)N1CCN(C2CCCN(C(=O)c3ccccc3C(F)(F)F)C2)CC1 (centres undefined)	none (no result: HDAC3 inhib, ALR inh)
O=C(CCS(=O)(=O)c1ccccc1)NC1CCCCC1	ALR inh 84
O=C(COc1ccccc1)N1CCN=C1SCc1ccc(F)cc1	ALR inh 98
Cc1cccc(Sc2c([N+](=O)[O-])ncn2C)n1	none
O=C(CSCC(=O)Nc1nccs1)Nc1ccccc1	ALR inh 99
Cc1ccc(-c2nc(CS(=O)(=O)CC(=O)NC3CCCCCC3)c(C)o2)cc1	none
Nc1ccc2oc(-c3ccccc3Cl)nc2c1	none (no result: HDAC3 inhib, ALR inh)
